Measured values published in PubChem BioAssay AID1850 (Southern Research Specialized Biocontainment Screening …, 2009).
Several values for one entry are separate records, joined by “and”; a condition that tells them apart may be missing. Equal entries are not always repeated. About 1,000 (0.32%) of roughly 310,000 compounds were called active. How the calls were made is not given here. A selection follows. Results with a measured potency or affinity are listed apart.

Assay: Inhibition of PhoP regulon, Salmonella typhi GFP reporter cells, confirmation, 4 h (AID 1850);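 further: 0% = induced wells with vehicle and 100% = uninduced wells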
Settings: Salmonella Typhi PhoP-promoter GFP reporter, fluorescence, at 50 µM, hits give high values

| SMILES | inhibition |
| --- | --- |
| CCCCCc1ccc(CC(=O)O)cc1 | 7.27% (inactive) |
| CCCCCCNC(=O)C(=O)NCCc1ccc(Cl)cc1 | -2.68% (inactive) |
| Cc1[nH]c2ccccc2c1C(=O)CN1C(=O)C(=O)N(Cc2ccco2)C1=O | -2.82% (inactive) |
| CN(Cc1ccccc1)CC(O)COc1ccc(CNCc2cc3ccccc3s2)cc1 (stereo unspecified) | 5.91% (inactive) |
| CN(Cc1ccccc1)CC(O)COc1ccc(CNCc2cccnc2)cc1 (stereo unspecified) | 6.07% (inactive) |
| COc1ccc(OC(C)C(=O)NCc2cccnc2)cc1 (stereo unspecified) | -6.99% (inactive) |
| O=C(Nc1cccc(Cl)c1)c1ccccc1 | -1.86% (inactive) |
| O=C(Nc1ccc(Cl)c(Cl)c1)c1ccccc1 | -28.6% (inactive) |
| COc1cc(C)ccc1N(CCCN1C(=O)c2cccc3cccc(c23)C1=O)C(=O)c1cccs1 | -7.11% (inactive) |
| O=C1c2ccccc2NC(c2ccccc2O)N1c1ccc(F)cc1 (stereo unspecified) | -11.4% (inactive) |
| CC1(C)Cc2c(cnn2-c2cccc(F)c2)C(NC(=O)c2ccc(=O)[nH]n2)C1 (stereo unspecified) | 2.67% (inactive) |
| O=C(CCN1C(=O)c2ccccc2C1=O)Nn1cnnc1 | -10.1% (inactive) |
| CC(=O)c1ccc(NC(=O)C2CCCN2S(=O)(=O)c2ccc(F)cc2)cc1 (stereo unspecified) | 0.38% (inactive) |
| O=S1(=O)CCOC[C@H](c2ccccc2)N1Cc1cccc(Cl)c1 | 9.33% (inactive) |
| C=CCc1cc(C)ccc1OCCCC(C(=O)OCC)C(=O)OCC | -4.53% (inactive) |
| CCCCOc1ccc(C)cc1CN(CCO)CCO | -0.81% (inactive) |
| Cc1cc(NC(=O)c2cccs2)n(-c2ccccc2)n1 | -5.58% (inactive) |
| CCOC(=O)c1cn(-c2ccc([N+](=O)[O-])cc2)c2cc(Cl)c([N+](=O)[O-])cc2c1=O | -25.3% (inactive) |
| O=C(O)c1cn(-c2ccc(F)cc2)c(=O)c2ccccc12 | -6.8% (inactive) |
| CNC(=O)C(=O)NCC1OCCN1S(=O)(=O)c1ccc([N+](=O)[O-])cc1 (stereo unspecified) | 0.4% (inactive) |
| CC(=O)c1c(C)[nH]c(C(=O)COC(=O)c2ccc3c(=O)n4c(nc3c2)CCC4)c1C | -1.34% (inactive) |
| Cc1ccccc1NC(=O)c1ccc([N+](=O)[O-])o1 | 11.6% (inactive) |
| Cc1cccc(NC(=O)c2ccc([N+](=O)[O-])o2)c1C | -7.49% (inactive) |
| CCn1nnc(NC(=O)c2ccc(-c3ccccc3[N+](=O)[O-])o2)n1 | 11.3% (inactive) |

| SMILES | inhibition |
| --- | --- |
| O=C(Nc1ccc(Cc2ccncc2)cc1)c1ccc(Br)o1 | 7.97% (inactive) |
| CC(=O)c1ccc(NC(=O)c2ccc([N+](=O)[O-])o2)cc1 | 10.8% (inactive) |
| O=C(Nc1c(Cl)ccc2nsnc12)c1ccco1 | -5.33% (inactive) |
| CCn1nnc(NC(=O)c2ccc(Br)o2)n1 | 3.35% (inactive) |
| Cc1ccc2nsnc2c1NC(=O)c1ccc([N+](=O)[O-])o1 | 1.72% (inactive) |
| Cc1c(C(=O)N2CCC(N3CCSCC3)CC2)oc2c(F)cccc12 | -3.19% (inactive) |
| Cc1cc(NC(=O)NCC(F)(F)F)no1 | -7.59% (inactive) |
| CCN(CC)C(=O)c1sc2nc(N3CCOCC3)c3c(c2c1N)CCCC3 | 3.42% (inactive) |
| O=C(Nc1ccccc1Cl)NC1(C(=O)NCc2ccncc2)CCCCC1 | 9.06% (inactive) |
| CC(C)Cn1c(SCc2nc3ccccc3c(=O)[nH]2)nc2ccccc2c1=O | -7.91% (inactive) |
| Cc1sc(NC(=O)C2=COCCO2)nc1-c1ccc(F)cc1 | -5.87% (inactive) |
| O=C1CSC(c2ccc3c(c2)OCO3)N1c1ccc(Oc2ccccc2)cc1 (stereo unspecified) | 7.07% (inactive) |
| Fc1ccc(CSc2ccc(-c3ccco3)nn2)cc1 | 6.93% (inactive) |
| c1ccc(CSc2ccc(-c3ccco3)nn2)cc1 | 9.52% (inactive) |
| C[C@]12CCC(=O)C=C1CC[C@@H]1C2CC[C@]2(C)C(=O)CCC12 (stereo partly specified) | -12.1% (inactive) |
| O=[N+]([O-])c1ccc(N/N=C/c2ccccc2)c(F)c1 | -8.42% (inactive) |
| O=C(CCc1nnc(Cc2ccc(-c3ccccc3)cc2)o1)NCCc1cccnc1 | -5.62% (inactive) |
| O=C(Oc1c(Cl)cc(Cl)c2cccnc12)c1cccs1 | 13.7% (inactive) |
| O=C(Oc1ccc(Cl)c2cccnc12)c1cccc([N+](=O)[O-])c1 | -4.89% (inactive) |
| O=C(Oc1ccc(Cl)c2cccnc12)c1ccco1 | -5.73% (inactive) |
| O=C(Oc1cccc2cccnc12)c1cccc([N+](=O)[O-])c1 | 1.2% (inactive) |
| O=C(Nc1cccc(Cl)c1)c1ccc(=O)[nH]n1 | 12.7% (inactive) |
| CC1CCC(NC(=O)c2nn(C)c3c2CS(=O)(=O)c2ccccc2-3)CC1 (stereo unspecified) | 5.03% (inactive) |
| COc1cccc(C(=O)NNC(=O)Cc2ccc(Cl)cc2)c1 | -3.92% (inactive) |

| SMILES | inhibition |
| --- | --- |
| CSCCC(N=C(NS(=O)(=O)c1ccc(C)cc1)c1ccccc1)C(=O)O (stereo unspecified) | -3.75% (inactive) |
| CCC(C)(C)NC(=O)CN(C(=O)c1snc(C(N)=O)c1N)c1ccc2nc(C)sc2c1 | -5.66% (inactive) |
| O=C(CCN1C(=O)C2C3C=CC(C3)C2C1=O)N1CCN(c2ccccc2F)CC1 (stereo unspecified) | 18.6% (inactive) |
| COC(=O)CSc1nc2nc(-c3cccs3)cc(C(F)(F)F)c2c(=O)[nH]1 | -1.37% (inactive) |
| CCOC(=O)c1cc2c(cn1)[nH]c1ccccc12 | 9.76% (inactive) and 5.1% (inactive) |
| CNC(=O)c1cc2c(cn1)[nH]c1ccccc12 | 3.35% (inactive) |
| CCOC(=O)CCC(=O)Nc1ccc(S(=O)(=O)Nc2cc(OC)nc(OC)n2)cc1 | -6.86% (inactive) |
| Cc1cc(C)c2c3c(sc2n1)C(=O)N(C)CC(=O)N3 | -4.13% (inactive) |
| C/C(N)=C(/C#N)C(=O)COC(=O)CCC1CCCC1 | 0.41% (inactive) |
| N#CCC(=O)Nc1ccc(C(=O)N2CCN(c3ccccn3)CC2)cc1 | 14.2% (inactive) |
| CN(C)c1ccc(CN(Cc2ccco2)C(=O)c2ccco2)cc1 | -2.38% (inactive) |
| CS(=O)(=O)N1CCC(Oc2ccccc2C(=O)NC2CCCCCC2)CC1 | -17.3% (inactive) |
| CC(=O)c1cnc(Nc2cccc(C)c2)s1 | -8.01% (inactive) |
| Cn1c(CNC(=O)CNS(=O)(=O)c2ccc(Br)cc2)cc(=O)n(C)c1=O | -1.92% (inactive) |
| CC(C)c1ccc(OCC(=O)NNC(=S)NC(=O)c2cccs2)c(Br)c1 | -8.98% (inactive) |
| COc1ccc2oc(C(=O)OCC(=O)N(C)CC(=O)Nc3ccc(C)cc3)c(C)c2c1 | 6.55% (inactive) |
| CC1CCN(C(=O)c2ccc([N+](=O)[O-])o2)CC1 | 5.43% (inactive) |
| O=C(c1ccc([N+](=O)[O-])o1)N1CCN(Cc2ccccc2)CC1 | -0.17% (inactive) |
| COc1ccc(C(=O)Nc2ccc(N3CCCC3)cc2)cc1 | -0.89% (inactive) |
| COc1ccccc1NC(=O)COc1ccc(C(=O)OCC(=O)NC(C)(C)C)cc1OC | -5.27% (inactive) |
| COc1cc(/C=N/N=C(N)N)ccc1OCc1ccccc1Cl | -7.28% (inactive) |
| NC(N)=N/N=C/c1ccc(Cl)cc1Cl | 14.2% (inactive) |
| FCCCOc1ccc(/C=N/OCc2ccc(Cl)cc2Cl)cc1 | 14.7% (inactive) |
| Clc1ccccc1COc1ccc(/C=N/n2cnnc2)cc1 | -10.4% (inactive) |

| SMILES | inhibition |
| --- | --- |
| NC(N)=N/N=C/c1ccc(OCc2ccccc2)cc1 | 17% (inactive) |
| COc1cc(/C=N/N=C(N)N)ccc1OCc1ccc(Cl)cc1 | 49.6% (inactive) |
| CCCCCCCNC(=O)C1CC(=O)N(C)C(=Nc2ccc(OC)cc2)S1 (stereo unspecified) | -2.09% (inactive) |
| CCOc1cc(C(=O)OC(C)C(=O)Nc2ccc(S(N)(=O)=O)cc2)ccc1OCC(=O)N1CCOCC1 (stereo unspecified) | 8.2% (inactive) |
| CC(C)CN1C2CCCC1CC(NC(=O)c1ccc([N+](=O)[O-])cc1)C2 (stereo unspecified) | 3.6% (inactive) |
| N/C(=N\NS(=O)(=O)c1ccccc1C(F)(F)F)c1ccccn1 | 2.11% (inactive) |
| COc1cccc(C(=O)Nc2c3c(nc4c2CCC4)CCCC3)c1 | -0.613% (inactive) |
| CC(C)(C)C1CCC(C(=O)OCC(=O)N2CCN(C(=O)c3ccco3)CC2)CC1 (stereo unspecified) | -8.5% (inactive) |
| O=c1c(C=NCc2cccnc2)c(C(F)(F)F)[nH]n1-c1nc2ccccc2s1 | 2.08% (inactive) |
| COC(=O)C1=C(C)Nc2c(c(=O)n(C)c(=O)n2C)C1c1ccc(Cl)cc1 (stereo unspecified) | 0.17% (inactive) |
| CC(=O)c1sc(-c2ccccn2)nc1C | 3.14% (inactive) |
| N=c1ccn2c(n1)O[C@H]1[C@@H](CO)[C@H](O)O[C@H]12 | 2.95% (inactive) |
| CCOC(=O)c1cn(-c2ccc(F)c(F)c2)c2c(F)c(F)c(F)c(F)c2c1=O | -9.71% (inactive) |
| COC(=O)c1cc(NC(=S)NCc2ccc(Cl)cc2)cc(C(=O)OC)c1 | -2.32% (inactive) |
| COC(=O)c1ccc(C)c(NC(=S)NCc2ccc(Cl)cc2)c1 | -7.26% (inactive) |
| O=C(Nc1ccccc1)O/N=C(\c1ccccc1)c1ccccn1 | -16.2% (inactive) |
| Cc1cccc[n+]1CC(=O)Nc1ccc([N+](=O)[O-])cc1 | 1.95% (inactive) |
| Cc1ccc[n+](CC(=O)Nc2ccc([N+](=O)[O-])cc2)c1 | 6.66% (inactive) |
| N#Cc1ccccc1NC(=O)CSc1nnc(-c2ccccc2)n1-c1ccccc1 | 0.92% (inactive) |
| COc1ccc2c(c1OC)C(=O)N(c1ccccc1)C2=O | 9.99% (inactive) |
| COc1ccc2c(c1OC)C(=O)N(c1ccc(O)cc1)C2=O | -3.53% (inactive) |
| CCN(C(=S)NCc1ccccc1)c1ccccc1 | -2.51% (inactive) |
| Cc1c(NC(=O)C(=O)/C=C(\O)c2ccc(Cl)cc2)c(=O)n(-c2ccccc2)n1C | -8.97% (inactive) |
| Cc1cc(C)nc(N/N=C/c2ccccc2)n1 | -1.28% (inactive) |
